Out of some 300,000 compounds screened, about 480 (0.16%) were called active.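 The calls were made as follows: active = inhibition over 29.93%, a cutoff 3 SD above the screen mean, later confirmed by dose response; inconclusive = inhibition over 29.93% but no dose response follow-up; inactive = inhibition at most 29.93% or unconfirmed.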 Not all results are given here. Entries with a potency or affinity are not part of this list.
Test: inhibitors of PhoP regulon expression, primary screen, Salmonella Typhimurium, GFP reporter (AID 1863);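 also: 0% = low Mg2+ inducing control and 100% = high Mg2+ repressing control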
Conditions: S. Typhimurium PhoP-regulated promoter GFP reporter, 4 h; at 50 µM; hits give high values

inhibition, inactive:
Cc1c(CC(=O)N[C@@H](C)C(=O)O)c(=O)oc2c(C)c3occ(-c4ccccc4)c3cc12 9.42%
C=CCN(Cc1nc(-c2ccccc2)no1)C(=O)c1ccc2c(c1)OCO2 1.88%
O=[N+]([O-])c1ccc(/C=N/NC(=S)Nc2ccccc2)o1 18.4%
O=C(/C=C/c1cccc([N+](=O)[O-])c1)NCCSCc1cccc(Cl)c1 -1.04%
CCCCCCCCCC(=O)N1CCN(c2cc3c(cc2F)c(=O)c(C(=O)O)cn3CC)CC1 6.32%
CCn1cc(C(=O)O)c(=O)c2cnc(N3CCN(C(=S)NC(=O)c4ccc(F)c(F)c4)CC3)nc21 7.64%
CCOC(=O)c1sc(N)c(C#N)c1CSc1nnc(C2CC2)n1N 0.84%
COc1cccc2c1OC[C@@H](CO)[C@H]2N(C)C(=O)Nc1ccc(Cl)cc1 -5.57%
Cn1nnnc1SCC1=C(C(=O)O)N2C(=O)C(NC(=O)C3CC3c3ccccc3)C2SC1 (centres undefined) 5.81%
CO[C@@]1(NC(=O)CSCC#N)C(=O)N2C(C(=O)O)=C(CSc3nnnn3C)CS[C@@H]21 2.92%
COC(=O)C(C)Oc1cc(OC(C)C(=O)OC)c2c(-c3ccccc3)cc(=O)oc2c1 (centres undefined) -1.83%
c1ccc(-c2ccc(-c3ccccn3)nn2)nc1 17.9%
c1ccc(-c2ccccn2)nc1 1.51%
C[C@H](NC(=O)C1CC(=O)N(c2ccc3c(c2)OCCO3)C1)C(=O)NC1CCCC1 (some centres undefined) -3.6%
CCN(CC)C(=O)COc1ccc(N(C)S(=O)(=O)c2ccc(NC(C)=O)cc2)cc1 -5.37%
COc1cc(Nc2ncnc(N)n2)cc(OC)c1OC -3.05%
COc1cc(-c2nc(N)n[nH]2)cc(OC)c1OC -10.2%
COc1cccc(OCCNc2cc(Cl)ccc2[N+](=O)[O-])c1 6.62%
Cc1ccc(NC(=O)C2(C)Cc3ccccc3C(=O)O2)cc1 (centres undefined) -8.33%
CC1CCN(CC(=O)Nc2cccc(C(=O)Nc3cccc(C(F)(F)F)c3)c2)CC1 0.24%
O=C(CNC(=O)c1ccccc1)Nc1cccc(C(F)(F)F)c1 -8.93%
O=C1CCN(N=Nc2cccc(Cl)c2)N1 -4.47%
COc1ccc(N2CCN(C(=O)CN(C3CCCCC3)S(C)(=O)=O)CC2)cc1 -3.93%
O=S(=O)(NCc1ccccc1)NCc1ccccc1F -1.32%
O=C(O)c1ccc(CNCc2ccccc2F)cc1 0.78%
Cc1csc(C(=O)O)c1NC(=O)c1c(Cl)cccc1Cl -3.3%
CCn1nc(C(=O)N2CCN(Cc3ccc4c(c3)OCO4)CC2)c2ccccc2c1=O -2.79%
CCn1cc(C(=O)N[C@H](C(=O)O)C(C)C)c(=O)c2cc3c(cc21)OCO3 25.9%
CCOC(=O)c1cn(CC)c2cc3c(cc2c1=O)OCO3 7.75%
CCn1ccc(=O)c2cc3c(cc21)OCO3 2.11%
Cn1c(SCC(=O)NC2CCCCC2)nnc1-c1cc2cc(Cl)ccc2o1 5.87%
CCC(=O)NC(c1cccs1)c1ccc2cccnc2c1O (centres undefined) 27%
CC(C)CC(=O)NC(c1cccs1)c1ccc2cccnc2c1O (centres undefined) 9.48%
O=C1OCc2cc(NC(=O)C3CCCO3)ccc21 (centres undefined) 13.1%
COc1ccc(Cc2nc3ccc(C(=O)N4CCC[C@H]4CO)cc3o2)cc1 -5.77%
COc1ccc2[nH]c3c(=S)nc[nH]c3c2c1 11.1%
Cc1ccc(C)c2c1[nH]c1ccccc12 -11.2%
COc1ccc2[nH]c3c(Cl)ncnc3c2c1 2%
Cc1cc2[nH]c3ccccc3c2c(C)n1 17.6%
Cc1ccc(C2(c3noc(CN(C)Cc4ccccn4)n3)CCCC2)cc1 1.51%
O=C(O)Cn1c(O)c(C2=c3ccccc3=NC2=O)sc1=O 3.25%
COc1cccc(N/C(N)=N/c2nc(C(F)(F)F)cc(C(F)(F)F)n2)c1 -1.8%
O=S1(=O)N=C(N/N=C/c2ccco2)c2ccccc21 11.7%
O=S1(=O)N=C(N/N=C/c2cccs2)c2ccccc21 0.95%
S=c1[nH]c2ccccc2n2c(=S)[nH]nc12 4.88%
O=c1[nH]c2ccccc2n2cnnc12 3.8%
C=CCn1c(SCC(=O)OCC)nc2cc(C(=O)NCc3ccco3)ccc2c1=O -4.98%
CCCn1nc(C(=O)OCC(=O)Nc2cccc(S(N)(=O)=O)c2)c2ccccc2c1=O -1.14%
Nc1[nH]nc2nc3ccccc3cc12 0.6%
Nc1c2ccccc2nc2ccccc12 20.8%
Nc1nc(-c2cccnc2)nn1C(=O)c1ccccc1Cl 0.52%
COc1ccc(-c2csc(NC(=O)COC(=O)c3ccco3)n2)cc1 5.57%
Cc1ccc(C(=O)OCC(=O)NC(=O)c2cccn2C)cc1[N+](=O)[O-] -12.8%
COCCCn1c(Cc2csc(Nc3ccc(F)cc3)n2)nnc1SCC(N)=O 0.4%
COc1ccc(/C(C)=N/NC(=O)CNC(=O)c2ccncc2)cc1 -0.07%
N=c1n(CC(=O)c2ccc([N+](=O)[O-])cc2)c2ccccc2n1Cc1ccc(Cl)cc1 25.9%
N=c1n(CC(=O)c2ccc([N+](=O)[O-])cc2)c2ccccc2n1Cc1ccccc1 39%
Cc1cc(C)n(C(=O)CNC(=O)c2ccc3c(c2)OCCO3)n1 -15.6%
CCO[C@@H]1OC(C(=O)N2CCCCCCC2)=C[C@H](c2cn(C(C)=O)c3ccccc23)[C@H]1CCCO -5.2%
COc1ccc(C)cc1-n1c(-c2ccncc2)n[nH]c1=S -9.19%
Cc1cccc(NC2=CC(=O)CC(C)(C)C2)c1C 2.2%
CC(C(=O)c1ccc(Br)cc1)[n+]1cccc(NC(=O)c2ccccc2)c1 (centres undefined) -0.32%
CC(C(=O)c1ccc(-c2ccccc2)cc1)[n+]1cccc(C(N)=O)c1 (centres undefined) 2.06%
O=C(C[n+]1cccc(CNC(=O)c2ccc(OC(F)F)cc2)c1)Nc1cccc(C(F)(F)F)c1 25.3%
O=C(C[n+]1cccc(CNC(=O)c2ccc(OC(F)F)cc2)c1)Nc1ccc(F)cc1 5.04%
CCOc1ccc(C(=O)NCC(=O)N2CCC3CCCCC3C2)cc1OCC (centres undefined) 7.73%
COc1cc(-c2nnc(SCC(=O)/C(C#N)=C(\C)N)o2)cc(OC)c1OC 0.61%
CCOc1ccc(CCN2C(=O)C(=O)N([C@H](CCCN(C)Cc3ccccc3)CNCc3ccccc3)C[C@@H]2C(C)C)cc1 12.1%
CN(CCCC[C@H](CNCc1ccc(-c2ccccc2)cc1)N1C[C@H](c2ccccc2)N(CCc2ccc(Cl)c(Cl)c2)C(=O)C1=O)Cc1ccc(-c2ccccc2)cc1 8.2%
CCc1ccc(N2C(=O)Nc3ccccc3C2(O)C(=O)N2CCN(c3ccccn3)CC2)cc1 (centres undefined) 10.3%
Cn1c(CSc2nc3ccccc3s2)nnc1SCC(=O)NCc1ccccn1 -6.01%
O=C1NN(c2ccccc2)C(=O)/C1=C/c1coc2ccccc2c1=O 8.22%
Cc1cc(/C=C2/C(=O)NN(c3ccccc3)C2=O)c(C)n1-c1ccc(O)cc1 -4.21%
CCOC(=O)C1=C(O)/C(=C/c2cccc(OC)c2O)N=C1C -9.18%
Cn1c(CCCNC(=O)c2cccs2)nc2ccccc21 -1.8%
Cc1ccc(NC(=O)c2ncc(Cl)c(Cl)c2Cl)cc1C 2%
Nc1cn(C2OC(CO)C(O)C2O)c(=O)[nH]c1=O (centres undefined) 3.77%
O=c1[nH]c(=O)n(C2OC(CO)C(O)C2O)cc1Br (centres undefined) 3.95%
Cc1cc(CNC(=O)c2cccnc2Cl)c2ccccc2n1 1.03%
CC[n+]1c(/C=C/Nc2ccccc2)sc2ccccc21 -20.8%
CC[n+]1c(/C=C/C=C/N(C(C)=O)c2ccccc2)sc2ccccc21 -10.1%
CC[n+]1c(/C=C(\C)SC)sc2ccccc21 0.17%
CCN1/C(=C/c2ccc3cc(C)ccc3[n+]2CC)Sc2ccccc21 -133%
CCN1/C(=C\C=C(C(C)=O)C(C)=O)Sc2ccccc21 -11.4%
CC[n+]1c(/C=C(/C)SC)sc2ccccc21 0.31%
CCN1/C(=C/C=C/C=C/C=C/c2sc3ccccc3[n+]2CC)Sc2ccccc21 -8.59%
CC[n+]1c(/C=C/C=C/N(C(C)=O)c2ccccc2)sc2cc(OC)ccc21 -71.7%
COCCN1CCC(CNCc2c(C(=O)N3CCCCC3)nc3c(C)cccn23)C1 (centres undefined) -11.8%
CCOc1ccccc1CN1CCN(Cc2ccon2)CC1CCO (centres undefined) -9.77%
COc1ccc2c(CC(=O)Nc3ccc(OC)c(S(=O)(=O)N4CCOCC4)c3)coc2c1 4.59%
O=C(NCC(O)COc1ccc([N+](=O)[O-])cc1)c1ccccc1 (centres undefined) -9.65%
Clc1ccc(CNCCC2=CCCCC2)cc1 18.9%
Cc1ccc(CNCCC2=CCCCC2)cc1 -46.6%
O=C(NC1CC1)c1c[nH]c2ccc(S(=O)(=O)Nc3cccc(C(F)(F)F)c3)cc2c1=O 14.8%

Reference: PubChem BioAssay AID1863 (Southern Research Specialized Biocontainment Screening …, 2009)
